# “And” between values parts separate entries of the source, which are not always exact repeats. Equal entries are not always repeated. A number with no mark means an inactive call. Records with an inconclusive call do not appear. A call without a number means that no potency is given here. The source made the active and inactive calls. Unless noted, calls come from the whole dose curve; as a rule, active = well fitted curve in the direction sought with a large enough effect; inconclusive = small, poorly fitted or top-dose-only effect, or another doubt; inactive = no such curve, though single readings can be large; an effect the other way counts as inactive or inconclusive.
# Key:
# [1] = target: Mitogen-activated protein kinase 10 (Mus musculus) (UniProt Q61831); test: JNK3 AlphaScreen Assay (AID 530; active = well fitted curve in either direction with a large enough effect, not every such curve was filed as active;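 note: kinase came from lysate of stimulated human HepG2 cells; signal reports phosphorylation of biotinylated GST-cJun 1-79 at Ser73 with 10 µM ATP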)
# Method in brief: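 qHTS titrations with 15 min compound pre-incubation before adding ATP (10 uM final). Read-out: AlphaScreen of Ser73-phosphorylated biotin-GST-cJun using HepG2 lysate JNK3 activated by IL-1β and TNFα.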
# [2] = Cell Viability - N2a (AID 540); settings: N2a mouse neuroblastoma cell viability; activity change, negative = cytotoxicity: at 92.2 µM (top of the series);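 note: cells exposed to compound for 40 h at 37 °C; nearly all actives have a fitted effect of over 45% in size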
# Method in brief: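 Cytotoxicity was scored as loss of cellular ATP in N2a cells, a mouse neuroblastoma line. Compounds are applied in a qHTS concentration series for 40 hr at 37 °C.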
# [3] = Cell Viability - Renal Proximal Tubule (AID 545);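 note: cells exposed to compound for 40 hours; nearly all actives have a fitted effect of over 40% in size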
# Method in brief: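 Cytotoxicity is scored as a concentration-dependent drop in cellular ATP in primary rat renal proximal tubule cells exposed for 40 hr. AC50 derives from Hill modelling.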
# [4] = Cellular Toxicity (caspase-3) SHSY5Y (AID 657);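 note: cells exposed to compound for 16 hours at 37 °C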
# Method in brief: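 Cells plated and incubated 5 h at 37 °C, dosed over a concentration range, incubated 16 h, then given Caspase-Glo 3/7 reagent for 1 h at room temperature before luminescence reading. Staurosporine (10 uM) defined full stimulation.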
# [5] = target: Cytochrome P450 3A4 (Homo sapiens) (UniProt P08684); test: qHTS Assay for Inhibitors and Substrates of Cytochrome P450 3A4 (AID 884); note: nearly all actives have a fitted effect of over 50% in size; note: potency is the fitted concentration of half-maximal effect
# Cytochrome P450 3A4 (Homo sapiens), sequence (P08684 whole entry, looked up): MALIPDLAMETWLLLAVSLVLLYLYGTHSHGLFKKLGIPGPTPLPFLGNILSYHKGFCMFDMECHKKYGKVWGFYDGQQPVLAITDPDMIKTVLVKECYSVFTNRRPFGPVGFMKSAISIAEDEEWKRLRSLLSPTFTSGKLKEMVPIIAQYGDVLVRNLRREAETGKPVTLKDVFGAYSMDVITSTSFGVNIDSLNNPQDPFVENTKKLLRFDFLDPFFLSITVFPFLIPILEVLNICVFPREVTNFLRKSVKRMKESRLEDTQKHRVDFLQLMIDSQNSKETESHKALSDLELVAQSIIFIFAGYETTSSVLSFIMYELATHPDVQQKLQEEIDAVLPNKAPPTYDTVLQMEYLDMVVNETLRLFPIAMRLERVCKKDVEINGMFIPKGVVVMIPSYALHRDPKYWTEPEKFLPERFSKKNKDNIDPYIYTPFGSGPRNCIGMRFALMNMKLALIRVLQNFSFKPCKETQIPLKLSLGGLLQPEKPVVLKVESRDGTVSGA
# Method in brief: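 Luminescent readout of luciferin produced by CYP3A4 (20 nM) dealkylation of Luciferin-PPXE, 25 uM (its KM). NADPH-driven reaction ran 60 min at RT after 10 min compound preincubation; data scaled to 57 uM ketoconazole as 100% inhibition.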
# [6] = MultiTox-Fluor Cytotoxicity Assay - LYMP1-002 - Dead Cells (AID 960); note: nearly all actives have a fitted effect of over 60% in size
# Method in brief: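 Cells were plated, rested 5 hr, then treated with compound dilution series for 16 hr at 37 C. After adding substrate reagent and 60 min at room temperature, dead-cell protease fluorescence gave concentration-response curves fitted by the Hill equation.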
# [7] = Cell Viability - LYMP2-023 (AID 975);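 note: cellular ATP measured by luciferase luminescence as viability proxy; cells exposed to compound for 24 hours at 37 °C; nearly all actives have a fitted effect of over 55% in size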
# Method in brief: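 Steps: seed 2500 human lymphoblastoid cells per well, incubate 5 hr at 37 C, add compound for 24 hr at 37 C, add CellTiter-Glo, hold 30 min at room temperature, read luminescence. AC50 derived by Hill modelling.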
# [8] = Cell Viability - LYMP1-002 - Assay at 24 hr (AID 993)
# Method in brief: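 Acute toxicity is measured as concentration-dependent loss of cellular ATP in a human lymphoblastoid line (Coriell LYMP1-002) after 24 h treatment in complete medium. ATP is quantified by luciferase luminescence and AC50 derived by Hill modelling.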
# [9] = target: Peroxisome proliferator-activated receptor gamma (Homo sapiens) (UniProt P37231); test: qHTS assay for small molecule agonists of peroxisome proliferator-activated receptor gamma signaling (AID 588536; active = well fitted curve in the direction sought with a large enough effect in the signal ratio, with a control signal flat, not every such curve was filed as active; the % refers to the signal ratio)
# Peroxisome proliferator-activated receptor gamma (Homo sapiens), sequence (P37231 whole entry, looked up): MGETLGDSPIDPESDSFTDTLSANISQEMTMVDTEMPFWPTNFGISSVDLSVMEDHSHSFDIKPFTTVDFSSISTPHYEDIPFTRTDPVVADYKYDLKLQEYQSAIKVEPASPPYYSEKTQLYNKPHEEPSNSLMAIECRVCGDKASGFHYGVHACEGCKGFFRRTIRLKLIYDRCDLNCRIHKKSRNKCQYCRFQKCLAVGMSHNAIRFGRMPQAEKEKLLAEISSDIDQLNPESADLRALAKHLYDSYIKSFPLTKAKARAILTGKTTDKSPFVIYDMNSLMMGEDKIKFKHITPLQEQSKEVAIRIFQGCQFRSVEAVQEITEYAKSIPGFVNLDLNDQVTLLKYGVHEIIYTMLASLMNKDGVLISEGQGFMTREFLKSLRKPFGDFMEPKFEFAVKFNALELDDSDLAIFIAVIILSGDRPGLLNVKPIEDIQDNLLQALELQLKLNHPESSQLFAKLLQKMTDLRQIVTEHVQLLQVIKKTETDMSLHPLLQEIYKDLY
# Method in brief: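 Cells were plated and held 6–6.5 h at 37 C, then compounds were added as a titration series. After a further 16 h, CCF4 dye was loaded for 2 h at room temperature and emission at 460/530 nm recorded.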
# [10] = target: Thyroid hormone receptor beta (Homo sapiens) (UniProt P10828); test: qHTS assay for small molecule antagonists of thyroid hormone receptor beta signaling (AID 588547; active = well fitted inhibition curve with a large enough effect in the signal ratio, with a control signal flat, not every such curve was filed as active; the % refers to the signal ratio;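 note: cells stimulated with 0.4 nM T3 agonist during compound exposure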); settings: TR-UAS-bla HEK293, beta-lactamase ratio, antagonist mode, 18 h
# Thyroid hormone receptor beta (Homo sapiens), sequence (P10828 whole entry, looked up): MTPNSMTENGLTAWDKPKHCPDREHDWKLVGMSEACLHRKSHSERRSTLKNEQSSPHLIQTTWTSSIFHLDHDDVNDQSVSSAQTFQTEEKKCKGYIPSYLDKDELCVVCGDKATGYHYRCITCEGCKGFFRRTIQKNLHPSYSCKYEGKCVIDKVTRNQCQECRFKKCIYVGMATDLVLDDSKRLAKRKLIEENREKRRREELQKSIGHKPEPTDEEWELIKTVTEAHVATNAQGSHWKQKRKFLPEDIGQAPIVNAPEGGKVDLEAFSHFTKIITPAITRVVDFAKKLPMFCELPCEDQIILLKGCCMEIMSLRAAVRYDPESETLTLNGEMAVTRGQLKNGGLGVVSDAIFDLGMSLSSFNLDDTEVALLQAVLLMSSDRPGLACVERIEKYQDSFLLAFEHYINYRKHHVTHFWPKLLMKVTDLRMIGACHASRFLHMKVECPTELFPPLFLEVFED
# Method in brief: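 Inhibition of T3-driven (0.4nM final) beta-lactamase reporter activity was measured over 0.59 nM to 92 uM compound after 18 h at 37 C. The cells were GripTite HEK293 TR-UAS-bla in charcoal/dextran-stripped serum, with CCF4 ratio read-out and IC50 from Hill fits.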
# [11] = target: Voltage-gated inwardly rectifying potassium channel KCNH2 (Homo sapiens) (UniProt Q12809); test: qHTS Assay for Small Molecule Inhibitors of the Human hERG Channel Activity (AID 588834);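 note: U2OS cells transduced with hERG by BacMam; top concentration of the series differs between compounds; lower thallium flux fluorescence means stronger hERG block; nearly all actives have a fitted effect of over 50% in size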
# Voltage-gated inwardly rectifying potassium channel KCNH2 (Homo sapiens), sequence (Q12809 whole entry, looked up): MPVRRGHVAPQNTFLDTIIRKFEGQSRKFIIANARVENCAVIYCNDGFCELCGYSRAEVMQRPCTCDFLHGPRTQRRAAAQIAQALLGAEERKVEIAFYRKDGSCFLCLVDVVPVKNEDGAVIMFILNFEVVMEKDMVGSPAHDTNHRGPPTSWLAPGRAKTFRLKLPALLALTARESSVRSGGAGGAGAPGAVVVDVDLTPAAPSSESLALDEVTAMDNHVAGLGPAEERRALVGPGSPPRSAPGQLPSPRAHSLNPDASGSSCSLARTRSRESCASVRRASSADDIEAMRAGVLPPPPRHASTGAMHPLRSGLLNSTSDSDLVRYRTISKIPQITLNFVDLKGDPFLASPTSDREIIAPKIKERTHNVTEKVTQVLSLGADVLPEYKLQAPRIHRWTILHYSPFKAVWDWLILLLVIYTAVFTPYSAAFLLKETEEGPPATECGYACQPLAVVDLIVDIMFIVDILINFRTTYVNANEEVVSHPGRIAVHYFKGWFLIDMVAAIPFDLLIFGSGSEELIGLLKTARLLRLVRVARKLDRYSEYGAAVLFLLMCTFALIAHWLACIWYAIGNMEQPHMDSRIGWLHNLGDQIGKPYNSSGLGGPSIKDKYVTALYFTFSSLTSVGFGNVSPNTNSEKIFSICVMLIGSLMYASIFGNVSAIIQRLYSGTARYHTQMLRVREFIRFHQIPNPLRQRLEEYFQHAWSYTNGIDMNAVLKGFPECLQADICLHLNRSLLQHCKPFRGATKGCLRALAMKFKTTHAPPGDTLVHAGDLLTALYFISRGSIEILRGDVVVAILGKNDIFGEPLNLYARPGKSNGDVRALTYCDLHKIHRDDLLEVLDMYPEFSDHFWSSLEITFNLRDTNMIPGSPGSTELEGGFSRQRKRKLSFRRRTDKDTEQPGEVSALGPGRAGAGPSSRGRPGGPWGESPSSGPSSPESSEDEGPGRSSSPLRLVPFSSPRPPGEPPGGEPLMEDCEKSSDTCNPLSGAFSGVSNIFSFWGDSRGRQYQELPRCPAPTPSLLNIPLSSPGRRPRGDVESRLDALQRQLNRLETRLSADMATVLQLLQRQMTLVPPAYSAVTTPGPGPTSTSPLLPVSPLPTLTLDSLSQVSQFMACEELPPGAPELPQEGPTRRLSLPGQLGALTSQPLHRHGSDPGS
# Method in brief: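 Cells were infected with hERG-BacMam virus for 4 hrs at room temperature, grown overnight, then seeded at 2000/well. After dye loading and roughly 10 min compound treatment, thallium influx was triggered and fluorescence recorded.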
# [12] = qHTS assay for small molecule disruptors of the mitochondrial membrane potential - 1 hr assay (AID 651754; calls by dose curve; note: nearly all actives have a fitted effect of over 35% in size; note: potency is the fitted concentration of half-maximal effect)
# Method in brief: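 Loss of mitochondrial potential shifts the cationic dye from red mitochondrial aggregates to green cytoplasmic monomers. Cells (HepG2) are treated with compound for 1 hr before a 30 min dye incubation at 37C.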
# [13] = qHTS assay for small molecule disruptors of the mitochondrial membrane potential - 5 hr assay (AID 651755; calls by dose curve; note: nearly all actives have a fitted effect of over 40% in size; note: potency is the fitted concentration of half-maximal effect)
# Method in brief: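 Membrane-potential dye readout: red aggregate (540 ex/590 em) versus green monomer (490 ex/535 em) fluorescence after 30 min dye loading, following 5 hr compound exposure at 37C of overnight-plated HepG2 cells.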
# [14] = target: Tumor necrosis factor (Homo sapiens) (UniProt P01375); test: qHTS assay to identify small molecules that stimulate Tumor Necrosis Factor-alpha (TNF-alpha) secretion (AID 651757; active = well fitted curve in the direction sought with a large enough effect in the signal ratio; the % refers to the signal ratio)
# Tumor necrosis factor (Homo sapiens), sequence (P01375 whole entry, looked up): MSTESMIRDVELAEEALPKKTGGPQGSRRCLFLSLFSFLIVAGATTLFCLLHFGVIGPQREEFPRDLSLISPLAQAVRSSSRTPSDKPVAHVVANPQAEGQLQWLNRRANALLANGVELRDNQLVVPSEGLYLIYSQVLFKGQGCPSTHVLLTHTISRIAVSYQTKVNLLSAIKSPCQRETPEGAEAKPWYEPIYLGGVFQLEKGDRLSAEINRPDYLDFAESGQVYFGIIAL
# Method in brief: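 Human monocytic THP-1 cells are plated, treated with compound and held at 37 C for 17 hrs. Labeled anti-TNF-alpha antibody mixture is then added; after 3 hr at room temperature, TR-FRET signal reports secreted TNF-alpha.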
# [15] = target: Nuclear receptor ROR-gamma (Homo sapiens) (UniProt P51449); test: qHTS assay for small molecule antagonists of the retinoid-related orphan receptor gamma (ROR-gamma) signaling pathway (AID 651802);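 note: CHO cells with doxycycline-induced ROR-gamma expression; nearly all actives have a fitted effect of over 60% in size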
# Nuclear receptor ROR-gamma (Homo sapiens), sequence (P51449 whole entry, looked up): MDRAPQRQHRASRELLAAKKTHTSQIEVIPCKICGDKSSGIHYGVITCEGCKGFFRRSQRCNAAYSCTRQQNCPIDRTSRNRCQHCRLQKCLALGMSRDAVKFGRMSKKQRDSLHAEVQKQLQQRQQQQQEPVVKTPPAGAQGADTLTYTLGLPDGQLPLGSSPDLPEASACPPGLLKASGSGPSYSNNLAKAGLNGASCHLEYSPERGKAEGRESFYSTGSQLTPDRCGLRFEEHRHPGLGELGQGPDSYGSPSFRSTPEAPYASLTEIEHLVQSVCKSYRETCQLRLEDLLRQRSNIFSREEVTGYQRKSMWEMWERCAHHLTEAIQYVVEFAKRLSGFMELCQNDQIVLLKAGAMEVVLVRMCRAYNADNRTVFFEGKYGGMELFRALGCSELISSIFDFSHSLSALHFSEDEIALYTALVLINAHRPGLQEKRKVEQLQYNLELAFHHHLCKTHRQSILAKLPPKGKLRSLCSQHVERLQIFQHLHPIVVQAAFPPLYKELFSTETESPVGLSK
# Method in brief: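 Steps: cells dispensed; compound or DMSO transferred by pin tool; doxycycline added to induce the ROR response element-driven luciferase; plates held 16hr at 37C; ONE-Glo added and luminescence measured.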
# [16] = qHTS assay for small molecule agonists of the antioxidant response element (ARE) signaling pathway measured by Nrf2-dependant transcriptional activity - cell viability counter screen (AID 720653; active = well fitted curve in the direction sought with a large enough effect in the repeat runs; an effect the other way counts as inactive or inconclusive); settings: ARE-bla HepG2 viability, CellTiter-Glo ATP luminescence, 16 h; active compounds read low
# Method in brief: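 Cytotoxicity counter screen: intracellular ATP quantified by CellTiter-Glo luminescence in the same ARE-bla HepG2 plates, after 16 h compound exposure and a 2 h beta-lactamase substrate step.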
# [17] = qHTS assay for cell viability of HEK293 cells (AID 743288); settings: ATP luminescence (CellTiter-Glo), 18 h, active compounds read low; note: nearly all actives have a fitted effect of over 50% in size
# Method in brief: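 Quantitative high-throughput screen: compounds were pinned onto parental HEK293 cells (2,000 per well) after a minimum 5 h settling at 37 C, incubated 18 h at 37 C, and intracellular ATP measured by luciferase luminescence.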
# [18] = target: Nuclear receptor subfamily 1 group I member 2 (Rattus norvegicus) (UniProt Q9R1A7); test: qHTS assay for small molecule activators of the rat pregnane X receptor (rPXR) signaling pathway (AID 651751; call rule not given here); settings: rPXR reporter cells, luciferase (One-Glo), 24 h
# Nuclear receptor subfamily 1 group I member 2 (Rattus norvegicus), sequence (Q9R1A7 whole entry, looked up): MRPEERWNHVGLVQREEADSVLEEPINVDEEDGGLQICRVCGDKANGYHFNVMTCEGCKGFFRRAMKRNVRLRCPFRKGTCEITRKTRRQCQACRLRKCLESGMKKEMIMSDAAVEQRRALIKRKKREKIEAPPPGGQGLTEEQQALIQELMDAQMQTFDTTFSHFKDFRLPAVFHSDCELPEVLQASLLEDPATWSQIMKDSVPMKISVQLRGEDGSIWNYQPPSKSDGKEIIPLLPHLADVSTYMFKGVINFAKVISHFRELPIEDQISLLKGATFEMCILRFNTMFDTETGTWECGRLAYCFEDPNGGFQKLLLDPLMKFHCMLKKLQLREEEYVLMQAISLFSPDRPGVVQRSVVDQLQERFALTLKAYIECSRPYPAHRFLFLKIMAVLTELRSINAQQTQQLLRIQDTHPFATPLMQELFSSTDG
# [19] = qHTS assay for small molecule activators of the human pregnane X receptor (PXR) signaling pathway (AID 720659; call rule not given here)
# [20] = target: Vitamin D3 receptor (Homo sapiens) (UniProt P11473); test: qHTS assay for small molecule antagonists of vitamin D receptor signaling (AID 588541; calls by dose curve;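 note: receptor activated by calcitriol during compound treatment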)
# Vitamin D3 receptor (Homo sapiens), sequence (P11473 whole entry, looked up): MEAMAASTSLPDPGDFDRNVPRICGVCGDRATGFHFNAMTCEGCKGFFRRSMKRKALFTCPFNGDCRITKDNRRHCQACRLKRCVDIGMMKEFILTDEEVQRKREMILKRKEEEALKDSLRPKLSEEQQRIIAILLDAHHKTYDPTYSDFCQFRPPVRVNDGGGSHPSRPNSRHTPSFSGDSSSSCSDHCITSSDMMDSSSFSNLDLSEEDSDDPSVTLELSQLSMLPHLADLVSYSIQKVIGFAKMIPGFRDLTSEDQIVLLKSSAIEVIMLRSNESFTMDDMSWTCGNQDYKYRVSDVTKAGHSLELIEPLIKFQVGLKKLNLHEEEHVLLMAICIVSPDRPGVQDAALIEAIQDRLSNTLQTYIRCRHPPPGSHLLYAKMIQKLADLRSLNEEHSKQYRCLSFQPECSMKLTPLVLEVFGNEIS
# Method in brief: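 Antagonist-mode beta-lactamase reporter assay: HEK293T VDR-UAS-bla cells were exposed to titrated compound alongside 1-alpha,25-dihydroxyvitamin D3 at 3 nM final for 16 h. Values were normalized to the 50 nM agonist control and DMSO basal, with IC50 and efficacy from Hill equation fits.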
SMILES,Potency [1],Potency [2],outcome [3],outcome [4],Potency [5],Potency [6],Potency [7],Potency [8],outcome [9],activity change % (negative = inhibition) [10],Potency [11],Potency [12],Potency [13],outcome [14],Potency [15],max response [16],max response [17],max response [18],outcome [19],outcome [20]
C/C=C/CC#N,inactive,inactive,inactive,inactive,inactive,inactive,inactive,inactive,inactive,15.6%,inactive,inactive,inactive,inactive,inactive,-11.2%,-10.8%,-0.823%,inactive,–
c1ccc(NNc2ccccc2)cc1,inactive,inactive,inactive,inactive,inactive,inactive,inactive,inactive,–,8.59%,–,inactive,inactive,inactive,inactive,0.997% and 18.6%,2.88% and -1.77%,12.1% and 2.7%,inactive,inactive
Nc1cc(Cl)cc(Cl)c1,inactive,inactive,inactive,inactive,–,inactive,inactive,inactive,inactive,–,inactive,inactive,inactive,inactive,inactive,-13%,5.59%,-0.532%,inactive,inactive
C1CC2OC2CC1C1CO1 (stereo not drawn),inactive,inactive,inactive,inactive,inactive,inactive,inactive,inactive,inactive,7.88%,inactive,inactive,inactive,inactive,inactive,-8.97% and -5.29%,-9.23% and -6.84%,-1.19% and -4.43%,inactive,inactive
O=[N+]([O-])c1ccccc1-c1ccccc1,inactive,inactive,inactive,inactive,inactive,inactive,inactive,inactive,inactive,-0.648%,–,inactive,inactive,inactive,inactive,1.78%,0.829%,0.722%,inactive,–
ClCCOCCCl,inactive,inactive,inactive,inactive,inactive,–,inactive,inactive,inactive,0.0195%,inactive,inactive,inactive,inactive,inactive,–,-0.0116%,-1.5%,inactive,–
CCCCCc1cc(O)cc(O)c1,inactive,inactive,inactive,inactive,12.6 µM (active),–,inactive,inactive,inactive,-2.41%,inactive,37.6 µM (active),37.6 µM (active),inactive,inactive,–,-5.2%,-1.86%,inactive,inactive
CC(C)CC(C)N (stereo not drawn),inactive,inactive,inactive,inactive,inactive,inactive,inactive,inactive,inactive,11.1%,inactive,inactive,inactive,inactive,inactive,0.53%,1.65%,0.275%,inactive,–
Cc1cc(Cl)ccc1O,inactive,inactive,inactive,inactive,inactive,inactive,inactive,inactive,inactive,-9.26%,inactive,inactive,inactive,inactive,–,10.4%,-5.93%,-0.864%,inactive,inactive
C[N+](=O)[O-],inactive,inactive,inactive,inactive,inactive,inactive,inactive,inactive,inactive,-5.27%,inactive,inactive,inactive,inactive,inactive,-1.82%,4.12%,–,–,inactive
CC(=O)NNc1ccccc1,inactive,inactive,inactive,inactive,–,–,inactive,inactive,inactive,-1.14%,inactive,inactive,inactive,inactive,inactive,1.56%,2.18%,-6.67%,inactive,inactive
CN(C)N=O,inactive,inactive,inactive,inactive,inactive,inactive,inactive,inactive,inactive,11.5%,inactive,inactive,inactive,inactive,inactive,-2.49%,–,2.44%,inactive,inactive
FC(Cl)(Cl)Cl,inactive,inactive,inactive,inactive,inactive,–,inactive,inactive,inactive,-7.45%,inactive,inactive,inactive,inactive,inactive,-4.09%,-1.1%,–,inactive,inactive
O=[N+]([O-])c1cc(Cl)c(Cl)cc1Cl,inactive,inactive,inactive,inactive,inactive,inactive,inactive,–,inactive,5.06%,inactive,inactive,inactive,inactive,inactive,-7.17%,-3.86%,-0.165%,inactive,inactive
